Consider 39 sequences from the OligoGym collection.
Further: reference of the scale not given here.

For one assay, the target named is PALM2-AKAP2. Description: pooled miR-30 sensor sort-seq; sequence = guide strand. Conditions: shRNA.
The sequence TTGAACAGGAGAAGACACCTGA yielded a sensor-assay potency score (higher = more potent) of 1.01.

TTTTAGATTTGTGTGTCTCATA registered a sensor-assay potency score (higher = more potent) of -0.987.

For TTGACAGATCTTGAGAACTGAT, the sensor-assay potency score (higher = more potent) is -0.51.

Sequence TTGAATGGCATTCTGCACCAGG gave a sensor-assay potency score (higher = more potent) of -0.555.

In a further assay the target is PAQR4. Described as above. Conditions: shRNA.
TAGAGCACGGAGCCTGCAGGGG gave a sensor-assay potency score (higher = more potent) of -1.54.

The sequence TTATTGAACTGCAGGTGCGGCG registered a sensor-assay potency score (higher = more potent) of -1.14.

The sequence GAACTTATTGAACTGCAGGTGC displayed a sensor-assay potency score (higher = more potent) of -1.19.

For TTGGTGGCACATAAAGAGGTGA, the sensor-assay potency score (higher = more potent) was -0.895.

As to TTTATTGATGTCATCCAGGGTC, the sensor-assay potency score (higher = more potent) was 0.153.

Consider AAAGAGGTGATAGAGCACGGAG, for which the sensor-assay potency score (higher = more potent) was -0.892.

Sequence TTGAACTGCAGGTGCGGCGGCG showed a sensor-assay potency score (higher = more potent) of -1.22.

TAGAAGAGGCTGCGCAGGCAGC returned a sensor-assay potency score (higher = more potent) of -1.34.

Sequence TAGCAGGGCAGGGAGCCTGGAG came in with a sensor-assay potency score (higher = more potent) of -1.85.

The sequence TTCGTTGTGCAGGTAGAAGAGG gave a sensor-assay potency score (higher = more potent) of -0.851.

With TCGTTGTGCAGGTAGAAGAGGC, the sensor-assay potency score (higher = more potent) was -0.773.

TATTGAACTGCAGGTGCGGCGG gave a sensor-assay potency score (higher = more potent) of -0.944.

The target of another assay is PAQR6. The assay is described as above. To be noted: shRNA.
With TCGTTGGTCATCTGGAAGGAGC, the sensor-assay potency score (higher = more potent) is -1.68.

Turning to TGAGGACACAGTCCAAAGCCGA, the sensor-assay potency score (higher = more potent) was -1.67.

In the case of TGTGAAAGCAGCAATAATGAGT, the sensor-assay potency score (higher = more potent) was -0.688.

Take TGTAATCAAAGCGTCCTGGTGC: the sensor-assay potency score (higher = more potent) was 0.2.

In the case of AAAGAGTGGGAGGTTGTCGAAC, the sensor-assay potency score (higher = more potent) is -1.08.

TTGTCGAACAGGAATGGATAGG registered a sensor-assay potency score (higher = more potent) of -0.865.

Turning to TAGGCGAAGGCTCCTGTGCGGA, the sensor-assay potency score (higher = more potent) was -1.44.

Regarding TAATGAGTAGGTTCCCAGCTGC, the sensor-assay potency score (higher = more potent) was -0.176.

In turn, TTGGTCATCTGGAAGGAGCTGA yielded a sensor-assay potency score (higher = more potent) of 0.592.

TAGGTTCCCAGCTGCAGCCAAG had a sensor-assay potency score (higher = more potent) of -1.67.

In turn, TCTATAGGCAAATAGCTGCTGG registered a sensor-assay potency score (higher = more potent) of -0.274.

In another assay the target is PARN. Described as above. To be noted: shRNA.
With TAAACTTCTTTTGATCCTCAGG, the sensor-assay potency score (higher = more potent) was -0.665.

The sequence TAGAAGTTAAATGACTTCGTTA gave a sensor-assay potency score (higher = more potent) of -0.166.

TAAGCTTCTGATACCTCTCTTC gave a sensor-assay potency score (higher = more potent) of 0.34.

Consider TTGACATCTGGTGAGGATCTAT, for which the sensor-assay potency score (higher = more potent) was -0.282.

Regarding TTCTTCTTCATCTACTTTGCTG, the sensor-assay potency score (higher = more potent) is -0.0536.

Turning to TTTCTCTTTCCTACTGTGCTGG, the sensor-assay potency score (higher = more potent) was 0.101.

As to TAGCTTTCTGCATATTTGCTGG, the sensor-assay potency score (higher = more potent) is -0.898.

Regarding TTCATGACAGCCTACAACCGTG, the sensor-assay potency score (higher = more potent) is -0.783.

The sequence ATACATAGGACAGAGCTCCTGC displayed a sensor-assay potency score (higher = more potent) of 0.763.

Regarding TTTATTAAAATCAAATCCCTGG, the sensor-assay potency score (higher = more potent) stood at 0.307.

Sequence TAGGCTGCAAGTCTGGTCCTTC yielded a sensor-assay potency score (higher = more potent) of 0.109.

The sequence TTTAGTATCCAAGAGTCTGGGG had a sensor-assay potency score (higher = more potent) of -0.201.
